In PubChem BioAssay (NCI) one finds growth inhibition data, which are given here for eight compounds.

SMILES strings stand for the structures. This is part of a sample that, as a whole, favours compounds with a hit. Of some 79,000 tested, about 15% had one in any assay. Unmarked numbers belong to inactive results. The source made the active and inactive calls. Cut-off read from the data, not from the text of the source: active = growth inhibition above about 70%; inactive = the rest.

This test in a line: NCI Yeast Anticancer Drug Screen. Data for the rad14 strain (AID 159).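 Note: 0% = growth of vehicle-treated control cultures.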 To be noted: S. cerevisiae rad14 strain growth inhibition, stronger effect = higher value. The protocol: Growth inhibition of yeast strains with defined genetic alterations is measured as a screen for potential anti-cancer activity. Selected strains with alterations in DNA damage repair or cell cycle control were exposed to compounds and growth inhibition was measured relative to vehicle treated controls. The strain used in this assay is rad14

Consider `O=c1ccc2ccccc2c2ccccc12`, for which the growth inhibition (at 1.2 µM) is -9%; the growth inhibition (at 3.7 µM) was 1%; the growth inhibition (at 11.0 µM) was 63%; the growth inhibition (at 33.0 µM) was 98% (active); the growth inhibition (at 100.0 µM) is 97% (active).
On the same counts, the results for `Oc1ccc2ccccc2c1CCc1c(O)ccc2ccccc12` are 3%, 8%, 28%, 89% (active) and 85% (active).
In the case of `O=C1C=C(c2ccccc2)OC1(c1ccccc1)N1CCOCC1` (stereo not given), the growth inhibition (at 1.2 µM) is -2%; the growth inhibition (at 3.7 µM) is -1%; the growth inhibition (at 11.0 µM) was -1%; the growth inhibition (at 33.0 µM) was 9%; the growth inhibition (at 100.0 µM) was 98% (active).
For the compound `CCOC(=N)c1ccc(O)c(OC)c1`, the growth inhibition was -2% (at 1.2 µM); -6% (at 3.7 µM); -19% (at 11.0 µM); -4% (at 33.0 µM); -1% (at 100.0 µM).
For the compound `CCc1cc(O)c(Cl)c(C)c1Cl`, the growth inhibition by setting is: (at 1.2 µM) 9%; (at 3.7 µM) -5%; (at 11.0 µM) -8%; (at 33.0 µM) 34%; (at 100.0 µM) 90% (active).
For the compound `CCOC(=O)C#Cc1ccc([N+](=O)[O-])cc1`, the growth inhibition is, setting by setting: (at 1.2 µM) 1%; (at 3.7 µM) -4%; (at 11.0 µM) 4%; (at 33.0 µM) 4%; (at 100.0 µM) 5%.
As to `COC(=O)/C=C(/C(=O)OC)C(Cl)(Cl)Cl`, the growth inhibition is 6% (at 1.2 µM); 18% (at 3.7 µM); 64% (at 11.0 µM); 96% (active) (at 33.0 µM); 100% (active) (at 100.0 µM).
Take `CCCCOC(=O)Nc1ccc(C)c(NC(=O)OCCCC)c1`: the growth inhibition was -3% (at 1.2 µM); -3% (at 3.7 µM); 2% (at 11.0 µM); 11% (at 33.0 µM); 15% (at 100.0 µM).
